Source: PubChem BioAssay
hgDAF-12 ag: activates the H. glycines DAF-12 receptor ligand-binding domain; HEK293 GAL4-hgDAF12 UAS-luciferase reporter, agonist luminescence; normalized to butyrate control; 370,000 compounds, 1.8% hits; activation, % at 6.8 µM; AID 687014;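 active means activation above a cutoff set at the mean of all screened compounds plus 3 SD, cut at about 10% in these data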;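 further: 0% = DMSO wells and 100% = sodium butyrate wells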
AHR act: activates the human aryl hydrocarbon receptor. AHR-responsive luciferase reporter cells, luminescence. P35869. 320,000 compounds, 2.5% hits. activation, % at 5 µM; in the data active means activation above about 47%;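 further: 0% = vehicle wells and 100% = reference agonist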
Target sequence (P35869 whole entry, looked up): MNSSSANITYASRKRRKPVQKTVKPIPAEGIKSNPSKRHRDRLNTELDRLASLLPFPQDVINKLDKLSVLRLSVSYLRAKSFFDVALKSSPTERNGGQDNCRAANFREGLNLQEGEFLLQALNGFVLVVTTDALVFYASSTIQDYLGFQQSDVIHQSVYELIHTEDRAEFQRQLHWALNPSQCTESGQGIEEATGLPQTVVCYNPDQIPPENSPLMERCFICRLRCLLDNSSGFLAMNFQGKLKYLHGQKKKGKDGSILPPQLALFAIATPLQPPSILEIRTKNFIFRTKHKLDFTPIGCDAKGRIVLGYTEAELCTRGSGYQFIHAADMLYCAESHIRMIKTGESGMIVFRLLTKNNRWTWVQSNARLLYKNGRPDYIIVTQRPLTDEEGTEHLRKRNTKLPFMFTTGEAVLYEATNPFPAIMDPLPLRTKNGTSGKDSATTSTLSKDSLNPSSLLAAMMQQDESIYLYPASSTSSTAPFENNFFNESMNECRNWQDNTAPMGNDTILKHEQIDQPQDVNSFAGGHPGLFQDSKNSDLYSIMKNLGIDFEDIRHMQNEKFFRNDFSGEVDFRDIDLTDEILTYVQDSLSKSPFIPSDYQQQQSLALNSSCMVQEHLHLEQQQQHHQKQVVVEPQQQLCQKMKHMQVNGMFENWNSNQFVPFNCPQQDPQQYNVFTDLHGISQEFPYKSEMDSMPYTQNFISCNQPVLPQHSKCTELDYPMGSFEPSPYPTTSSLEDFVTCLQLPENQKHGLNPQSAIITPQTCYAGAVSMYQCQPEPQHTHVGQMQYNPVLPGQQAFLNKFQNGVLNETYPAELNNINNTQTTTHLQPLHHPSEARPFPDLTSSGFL
DAX1 inh-1: inhibitors of human orphan nuclear receptor DAX1 (NR0B1) | P51843 | HEK293 Gal4-DAX1 luciferase reporter, luminescence | inhibition, % at 6.75 µM | 340,000 compounds, 0.99% hits | AID 504766;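 active means inhibition above the mean over all tested compounds plus 3 SD, cut at about 4.2% in these data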;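 further: 0% = DAX1-transfected cells with DMSO and 100% = empty-vector control cells with DMSO; inhibition shows as a rise in luminescence from relieved DAX1 repression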
DAX1 inh-2: DAX1 (NR0B1) inhibition, primary screen; 370,000 compounds, 1.1% hits; inhibition, % at 6.8 µM; AID 652010; HEK293T StAR-luciferase reporter, SF-1/DAX-1 repression relief;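 active means inhibition above the mean over all tested compounds plus 3 SD, cut at about 3.6% in these data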;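 further: 0% = DAX-1 cells with DMSO and 100% = cells lacking DAX-1 with DMSO; higher inhibition means more luminescence from relief of DAX-1 repression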
hcDAF12 agonist: activators of H. contortus DAF-12 nuclear receptor; HEK293 hcDAF-12 lit1-tk-luc reporter, luminescence; 0% DMSO, 100% Δ7-dafachronic acid; activation, % at 6.8 µM; 370,000 compounds, 1.4% hits; AID 652067;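 active means activation above the mean of all tested compounds plus 3 SD, cut at about 5.5% in these data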;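 further: 100% = response to 3 µM Δ7-dafachronic acid high control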
ssDAF12 agonist: activators of S. stercoralis DAF-12 nuclear receptor; HEK293 ssDAF-12/GRIP1 lit1-tk-luc reporter, luminescence; % of 3 µM dafachronic acid response; activation, % at 6.8 µM; 370,000 compounds, 1% hits; AID 652126;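 active means activation above the mean over all tested compounds plus 3 SD, cut at about 0.9% in these data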;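 further: 0% = DMSO-only wells and 100% = 3 µM delta7-dafachronic acid wells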
* marks the source's active call; other numbers are inactive results. In the library only some 5.7% were active in any assay of this set; here they are far more common.

What do the screens show for `Cc1ccc2nc(NC(=O)COC(=O)c3ccco3)sc2c1`?
hgDAF-12 ag: 9; AHR act: 18; DAX1 inh-1: 1; DAX1 inh-2: 2; hcDAF12 agonist: 5.8*; ssDAF12 agonist: 0

How did CCc1ccc(C(=O)NNC(=O)CC2OC(=O)c3ccccc32)cc1 (centres undefined) do in these assays?
hgDAF-12 ag: 6; AHR act: 19; DAX1 inh-1: 0; DAX1 inh-2: 2; hcDAF12 agonist: 5; ssDAF12 agonist: 1.0*

What do the screens show for `CC(=C/c1ccccc1)/C=N/n1c(C)n[nH]c1=S`?
hgDAF-12 ag: 2; AHR act: 3; DAX1 inh-1: 4.7*; DAX1 inh-2: 0; hcDAF12 agonist: -1; ssDAF12 agonist: -1

How did Cc1cc(C)n(-c2n[nH]c(C)c2[N+](=O)[O-])n1 do in these assays?
hgDAF-12 ag: -3; AHR act: 2; DAX1 inh-1: 1; DAX1 inh-2: 0; hcDAF12 agonist: 0; ssDAF12 agonist: -2

What do the screens show for `CN(C)/C=C/C(=O)c1cccc(Oc2ncccn2)c1`?
hgDAF-12 ag: -4; AHR act: 0; DAX1 inh-1: 4.6*; DAX1 inh-2: 0; hcDAF12 agonist: 1; ssDAF12 agonist: -1

How did CC(=O)c1ccc(N=Nc2c(C)[nH][nH]c2=O)cc1 do in these assays?
hgDAF-12 ag: 0; AHR act: 10; DAX1 inh-1: 5.5*; DAX1 inh-2: 0; hcDAF12 agonist: 0; ssDAF12 agonist: -1

Results for O=c1c2ccccc2nc(-c2ccccc2)n1CCCn1ccnc1 ?
hgDAF-12 ag: 0; AHR act: 56*; DAX1 inh-1: 1; DAX1 inh-2: 0; hcDAF12 agonist: 0; ssDAF12 agonist: -1

What do the screens show for `O=[N+]([O-])c1ccc(-c2cn(-c3ccccc3F)c(=S)[nH]2)cc1`?
hgDAF-12 ag: 4; AHR act: 21; DAX1 inh-1: 1; DAX1 inh-2: 0; hcDAF12 agonist: 1; ssDAF12 agonist: -1

How did NS(=O)(=O)c1ccc(NC(=O)COC(=O)/C=C/c2ccc([N+](=O)[O-])cc2)cc1 do in these assays?
hgDAF-12 ag: -1; AHR act: 1; DAX1 inh-1: -1; DAX1 inh-2: 0; hcDAF12 agonist: 0; ssDAF12 agonist: 3.0*

How did COc1cccc(C(=O)Nc2ccncc2)c1 do in these assays?
AHR act: 5

Results for CC(=O)n1c2c(c3ccccc31)OC(N)=C(C#N)C2c1cccc(Cl)c1Cl (centres undefined) ?
hgDAF-12 ag: 0; AHR act: 49*; DAX1 inh-1: 0; DAX1 inh-2: 0; hcDAF12 agonist: 4; ssDAF12 agonist: 0

What do the screens show for `O=C(O)c1cc(NC(=O)c2ccc([N+](=O)[O-])cc2)cc(NC(=O)c2ccc([N+](=O)[O-])cc2)c1`?
hgDAF-12 ag: 1; AHR act: 0; DAX1 inh-1: -1; DAX1 inh-2: 0; hcDAF12 agonist: 0; ssDAF12 agonist: -1

Results for O=C(O)C1C2CCC(C2)C1C(=O)NCCc1ccccc1 (centres undefined) ?
hgDAF-12 ag: 2; AHR act: 0; DAX1 inh-1: 2; DAX1 inh-2: 1; hcDAF12 agonist: 1; ssDAF12 agonist: 0

Results for Cc1sc2ncnc(OCC(=O)N3CCN(C(=O)c4ccco4)CC3)c2c1C ?
hgDAF-12 ag: 2; AHR act: 0; DAX1 inh-1: 5.7*; DAX1 inh-2: -1; hcDAF12 agonist: -1; ssDAF12 agonist: -1

What do the screens show for `O=C(NCCN1CCOCC1)c1ccc2c(c1)N(Cc1cccc(F)c1)C(=O)c1ccccc1S2`?
hgDAF-12 ag: -4; AHR act: 4; DAX1 inh-1: -1; DAX1 inh-2: 0; hcDAF12 agonist: -1; ssDAF12 agonist: -1

How did CCc1ccc(N(C(=O)Cn2nnc(-c3ccccc3)n2)C(C(=O)NC2CCCCC2)c2ccccn2)cc1 (centres undefined) do in these assays?
hgDAF-12 ag: 3; AHR act: 25; DAX1 inh-1: 0; DAX1 inh-2: 0; hcDAF12 agonist: 6.5*; ssDAF12 agonist: 0

Results for Cn1c(=O)[nH]c2ccc([N+](=O)[O-])nc21 ?
hgDAF-12 ag: 2; AHR act: 1; DAX1 inh-1: 1; DAX1 inh-2: 1; hcDAF12 agonist: -1; ssDAF12 agonist: -1

Results for CN(C)S(=O)(=O)n1cc(/C=C(\NC(=O)c2ccccc2Cl)C(=O)N2CCCC2)c2ccccc21 ?
hgDAF-12 ag: 3; AHR act: 2; DAX1 inh-1: 2; DAX1 inh-2: 0; hcDAF12 agonist: -1; ssDAF12 agonist: -2

What do the screens show for `COC(=O)C[C@@H]1OC[C@H](Cc2ccccc2)N1S(=O)(=O)c1ccc(C)cc1`?
hgDAF-12 ag: -1; DAX1 inh-2: -2; hcDAF12 agonist: -2; ssDAF12 agonist: -1

Results for COc1ccc(-n2cnc3ccccc32)cc1 ?
hgDAF-12 ag: 3; AHR act: 6; DAX1 inh-1: 1; DAX1 inh-2: 0; hcDAF12 agonist: 1; ssDAF12 agonist: -1

How did CCC(=O)Nc1ccc(F)c(Cl)c1 do in these assays?
hgDAF-12 ag: 0; AHR act: 10; DAX1 inh-1: 0; DAX1 inh-2: -1; hcDAF12 agonist: -2; ssDAF12 agonist: -1

How did CC1=NN(c2ccccc2)C(=O)C1=Cc1ccccc1 do in these assays?
hgDAF-12 ag: 1; DAX1 inh-1: 1; DAX1 inh-2: 0; hcDAF12 agonist: -1; ssDAF12 agonist: -1

Results for CC1=C(C(=O)Nc2ccccn2)C(c2ccccc2Cl)NC(=S)N1 (centres undefined) ?
hgDAF-12 ag: 11*; AHR act: 1; DAX1 inh-1: 1; DAX1 inh-2: 2; hcDAF12 agonist: 2; ssDAF12 agonist: -1

What do the screens show for `CSc1cccc(N2C(=O)C3CCCN3C2=S)c1` (centres undefined)?
hgDAF-12 ag: -2; AHR act: 0; DAX1 inh-1: 0; DAX1 inh-2: 0; hcDAF12 agonist: -1; ssDAF12 agonist: -1

What do the screens show for `O=[N+]([O-])c1ccc(O)c(C=Nc2cccc3ccccc23)c1`?
hgDAF-12 ag: 0; AHR act: 52*; DAX1 inh-1: 2; DAX1 inh-2: 0; hcDAF12 agonist: 2; ssDAF12 agonist: 0

How did CCCCNC(=S)N(C)/N=C/c1sc(N2CCCCC2)nc1-c1cccs1 do in these assays?
AHR act: 18

Results for O=C1CCCN1CCCNc1nc(NCc2cccs2)nc2ccsc12 ?
hgDAF-12 ag: -2; DAX1 inh-2: -2; hcDAF12 agonist: -1; ssDAF12 agonist: -2

How did N/C(=N\OC(=O)COc1cc(Cl)c(Cl)cc1Cl)c1ccncc1 do in these assays?
hgDAF-12 ag: 2; AHR act: 4; DAX1 inh-2: 0; hcDAF12 agonist: 1; ssDAF12 agonist: -1
